The record followed here is PubChem BioAssay (NCATS).

The nature of test [1]: AP1 Signaling Pathway (AID 357).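 Note: ME-180 reporter cells stimulated with EGF at its EC50 level; % is set by controls: 0 for no effect and ±100 for the full control effect.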 The conditions noted are these: ME-180 AP-1-bla reporter, EGF-induced, beta-lactamase ratio, 5 h. A digest of the protocol:
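AP-1-bla ME-180 cells, Opti-MEM + 0.5% dialyzed FBS, plated overnight 37 °C. Cpd titration + EC50 EGF, 5 h 37 °C. CCF4 2.5 h RT; ex 405, em 460/530 ratio → %activity, AC50.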

Test [2] can be described thus: NFAT Signaling Pathway (AID 444).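 Note: carbachol stimulus at about its EC50 of 1 µM final; % is set by controls: 0 for no effect and ±100 for the full control effect.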 The conditions noted are these: Jurkat NFAT-bla M1, carbachol, beta-lactamase ratio, 5 h. The method, boiled down: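 Read-out: CCF4 FRET ratio (460 nm/530 nm) after 1 h RT dye loading, used for %activity and AC50 from titration series. Cells: Jurkat NFAT-β-lactamase/M1 line, treated with compound plus 1 uM carbachol for 5 h, 37 °C.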

Test [3] is described as follows: Stat Signaling Pathway (AID 446).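 Note: ME-180 cervical cancer cells given 40 pM IL-6 alongside compound; SIE-controlled beta-lactamase reporter measured as 460/530 nm FRET emission ratio; % is set by controls: 0 for no effect and ±100 for the full control effect.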 To be noted: ME-180 SIE beta-lactamase reporter, IL-6 stimulated, 5 h. The method, boiled down:
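Overnight-plated ME-180 cells bearing a STAT Inducible Element beta-lactamase reporter; 5 h co-exposure to compound and 40 pM IL-6; values normalized to 300 pM IL-6 and 125 nM JAK inhibitor controls.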

For test [4], the target named is Glucocorticoid receptor (Homo sapiens) (UniProt P04150). As to the kind of experiment: GR-GFP Redistribution (AID 450;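 active = compounds whose dose series gives a full or clear partial fitted curve of increased nuclear translocation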; note: potency is the fitted concentration of half-maximal effect). To be noted: U2OS GR-GFP nuclear translocation, laser cytometry, 2 h.
Test [5] has the same target. Put plainly: GR-EFC Redistribution (AID 451; calls by dose curve; note: potency is the fitted concentration of half-maximal effect). To be noted: CHO-K1 GR-EFC translocation, beta-gal luminescence, 2 h. The method, boiled down: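 Translocation of GR-ED fusion to nuclear EA restores b-gal, read by luminescence after 1 h room-temperature detection. Engineered CHO-K1 biosensor cells, 1,000/well, exposed 2 h at 37 C to titrations up to 46 uM final.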
Test [6] deals with 3',5'-cyclic-AMP phosphodiesterase 4B (Homo sapiens) (UniProt Q07343). As to the kind of experiment: qHTS Assay for Inhibitors of PDE-IV (AID 607; active = well fitted activation curve with a large enough effect in the main read-out, with a control signal flat, not every such curve was filed as active; note: potency is the fitted concentration of half-maximal effect). To be noted: HEK293 ACTOne CNG channel cells, membrane potential fluorescence; series mostly up to 22.9 µM. A digest of the protocol: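 Live HEK293 cells with a modified cyclic nucleotide-gated (CNG) channel report intracellular cAMP via membrane-potential dye fluorescence (ex 535/em 590 nm). Endogenous PDE-IV was targeted. Compounds were tested at up to 22.9 uM final; RO 20-1724 100 uM served as control.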
In general terms: In qHTS, concentration-response curves come from the screen itself.

Test [7] addresses Cytochrome P450 1A2 (Homo sapiens) (UniProt P05177). Put plainly: p450-cyp1a2 (AID 410; calls by dose curve;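 note: -100% = full effect of reference inhibitor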). To be noted: recombinant CYP1A2, luciferin-ME demethylation, luminescence; series mostly up to 11.4 µM. The method, boiled down: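 Read-out is luminescence from luciferin produced by CYP1A2 demethylation of Luciferin-ME (100uM, at Km). Detection reagent stopped the 60 min NADPH-dependent reaction; signals were normalized to 57 uM furafylline.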

Test [8] has as its target Mitogen-activated protein kinase 10 (Mus musculus) (UniProt Q61831). As to the kind of experiment: JNK3 AlphaScreen Assay (AID 530).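 Note: kinase came from lysate of stimulated human HepG2 cells; signal reports phosphorylation of biotinylated GST-cJun 1-79 at Ser73 with 10 µM ATP; % is set by controls: 0 for no effect and ±100 for the full control effect.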 The conditions noted are these: JNK3 lysate, c-Jun phosphorylation; series mostly up to 11.4 µM. The method, boiled down: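 Kinase buffer: 20 mM Tris-HCl pH 7.6, 10 mM MgCl2, 1 mM DTT, 0.1 mM Na3VO4, 0.01% Tween-20; ATP 10 uM. Substrate biotin-GST-cJun(1-79), enzyme from activated HepG2 lysates. Detection by Ser73 phospho-antibody AlphaScreen.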
On the technique in general: Bead proximity is the source of the signal in Alpha formats.

Test [9] has as its target Guanine nucleotide-binding protein G(i) subunit alpha-1 (Homo sapiens) (UniProt P63096). Put plainly: qHTS Assay for Inhibitors of RGS12 GoLoco Motif Activity (Green Fluorophore) (AID 879; active = well fitted curve in the direction sought with a large enough effect; an effect the other way counts as inactive or inconclusive;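 note: 0% = labeled peptide with Gαi1 and full inhibition = labeled peptide alone without protein; negative values mean loss of peptide binding seen as reduced polarization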). The conditions noted are these: Galphai1/FITC-RGS12 GoLoco peptide, fluorescence polarization; series mostly up to 57.1 µM. The method, boiled down:
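A drop in FITC polarization marked displacement of the FITC-tagged RGS12 GoLoco peptide (10 nM) from Gαi1 (50 nM). Compounds were incubated 10 min at room temperature in Tris pH 7.5 buffer containing 150 mM NaCl, 0.1 mM GDP and 0.05% NP40; unlabeled peptide titration served as control.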

Test [10] has as its target Cytochrome P450 3A4 (Homo sapiens) (UniProt P08684). Put plainly: qHTS Assay for Activators of Cytochrome P450 3A4 (AID 885; active = well fitted curve in the direction sought with a large enough effect; an effect the other way counts as inactive or inconclusive; note: nearly all actives have a fitted effect of over 65% in size). To be noted: recombinant CYP3A4, Luciferin-PPXE luminescence, 60 min; series mostly up to 11.4 µM. A digest of the protocol: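 Using 20nM recombinant human CYP3A4 in potassium phosphate (200mM), substrate Luciferin-PPXE at 25uM, luminescent luciferin detection followed a 60-min RT NADPH reaction; data scaled to 57 uM ketoconazole.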

Test [11] can be described thus: qHTS Assay for Identification of Small Molecule Agonists for Thrombopoietin (TPO) Signaling Pathway (AID 917; active = well fitted curve in the direction sought with a large enough effect; an effect the other way counts as inactive or inconclusive; note: % is set by controls: 0 for no effect and ±100 for the full control effect). The conditions noted are these: TPO signaling pathway reporter cells, agonist qHTS, stimulated with TPO at its EC50; series mostly up to 38.5 µM. The method, boiled down: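 Stimulation at the TPO EC50 (26 pM final) was used to detect activators. Ba/F3 mouse cells bearing human TPO receptor and a luciferase reporter under the Glycoprotein IIb promoter were exposed to compounds for 24 hrs at 37 C.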

The target in test [12] is Muscarinic acetylcholine receptor M1 (Rattus norvegicus) (UniProt P08482). Put plainly: qHTS Assay for Antagonists of Acetylcholine Muscarinic M1 Receptor: Measurement of IP-One Response (AID 944; active = well fitted curve in the direction sought with a large enough effect; an effect the other way counts as inactive or inconclusive; note: nearly all actives have a fitted effect of over 75% in size). To be noted: CHO-M1 cells, IP-One HTRF, antagonist mode; series mostly up to 46.1 µM. A digest of the protocol: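 Antagonism was measured as loss of carbachol-driven (EC80) IP1 accumulation in CHO cells carrying rat M1, using a homogeneous IP-One TR-FRET kit read at 620 and 665 nm.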

In test [13] the target is Pyruvate kinase (Leishmania mexicana) (UniProt Q27686). As to the kind of experiment: qHTS Validation Assay for Inhibitors of Leishmania Mexicana Pyruvate Kinase (AID 945; active = well fitted curve in the direction sought with a large enough effect; an effect the other way counts as inactive or inconclusive;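 note: 0% = DMSO only neutral control wells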). To be noted: purified L. mexicana pyruvate kinase, enzyme activity, E451W mutant enzyme; series mostly up to 57.5 µM. The method, boiled down: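 Compounds are tested as eight-point concentration series. Reactions contain 0.2 nM LmPYK E451W, 0.5 mM PEP, 0.1 mM ADP, 7 mM MgCl2 and 50 mM KCl at pH 7.2, run 1 h at room temperature, then read by PKLight luminescence.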

Test [14] has as its target Pyruvate kinase PKM (Homo sapiens) (UniProt P14618). Put plainly: qHTS Assay for Activators of Human Muscle Pyruvate Kinase (AID 954; active = well fitted curve in the direction sought with a large enough effect, not every such curve was filed as active;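 note: 0% = uninhibited enzyme and -100% = no enzyme or full thiadiazolimine inhibition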). The conditions noted are these: purified human muscle pyruvate kinase, luciferase-coupled luminescence, 1 h; series mostly up to 57.5 µM. The method, boiled down: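 Screening used highly purified human pyruvate kinase M2 under submaximal activity, with PEP at its Km and ADP below Km. After an hour at room temperature, ATP was read by luciferase luminescence.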

Test [15] concerns the target Alpha-galactosidase A (Homo sapiens) (UniProt P06280). As to the kind of experiment: Counterscreen for Glucocerebrosidase Inhibitors: qHTS Assay for Human alpha-Galactosidase at pH 4.5 (AID 992; active = well fitted curve in the direction sought with a large enough effect; an effect the other way counts as inactive or inconclusive; note: 0% is about no effect). The conditions noted are these: purified enzyme, fluorogenic substrate; series mostly up to 76.9 µM. A digest of the protocol:
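Each compound is preincubated briefly with 2 nM enzyme before substrate addition (80 uM); plates then sit 20 min at ambient temperature, are quenched with 1M NaOH/1M glycine, and read fluorometrically.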
A general note: Counterscreens check selectivity or assay interference.

Test [16] deals with alpha-glucosidase (Oryza sativa, rice) (UniProt Q653V4). Put plainly: Counterscreen for Glucocerebrosidase Inhibitors: qHTS Assay for Rice alpha-Glucosidase at pH 5.0 (AID 997; active = well fitted curve in the direction sought with a large enough effect; an effect the other way counts as inactive or inconclusive;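 note: 0% = full activity with enzyme and -100% = basal without enzyme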). The conditions noted are these: rice alpha-glucosidase enzyme activity; series mostly up to 76.9 µM. A digest of the protocol: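 Endpoint fluorogenic assay at pH 5.0: compounds (0.7 nM to 77 uM) titrated against 4 nM rice enzyme and 400 uM 4-MU-alpha-glucoside for 20 min at room temperature; NaOH/glycine stop, read ex 365/em 440 nm, Hill-fitted AC50.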

Test [17] in a line: qHTS Assay for Identification of Small Molecule Agonists for Hypoxia Response Element Signaling Pathway (AID 914; active = well fitted activation curve with a large enough effect in the signal ratio, with a control signal flat, not every such curve was filed as active; the % refers to the signal ratio; note: % of control where 0% means no effect). The conditions noted are these: ME-180 (cervical carcinoma) HRE-bla reporter, beta-lactamase ratio, CoCl2, 17 h; activation: stronger effect = higher value. A digest of the protocol: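 A beta-lactamase reporter under hypoxia response element control in ME-180 cells served as the system. Compound titrations plus EC50 CoCl2 ran 17 h at 37 degrees Celsius; AC50 values were fitted from %Activity.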

Where [18] appears, read: at 7.69 µM (top of the series) unless noted.

SMILES strings stand for the structures. Several values for one entry are separate records, joined by “and”; a condition that tells them apart may be missing. Equal values may be shown once. Results filed as inconclusive are left out. Some structures have more than one record in an assay (separate samples or runs), and their calls can disagree. Activity calls are given as the source filed them. Unless noted, calls come from the whole dose curve; as a rule, active = well fitted curve in either direction with a large enough effect (not every such curve was filed as active); inconclusive = small, poorly fitted or top-dose-only effect, or another doubt; inactive = flat fitted curve, though single readings scatter.

Sequence of 3',5'-cyclic-AMP phosphodiesterase 4B (Homo sapiens) (Q07343 whole entry, looked up): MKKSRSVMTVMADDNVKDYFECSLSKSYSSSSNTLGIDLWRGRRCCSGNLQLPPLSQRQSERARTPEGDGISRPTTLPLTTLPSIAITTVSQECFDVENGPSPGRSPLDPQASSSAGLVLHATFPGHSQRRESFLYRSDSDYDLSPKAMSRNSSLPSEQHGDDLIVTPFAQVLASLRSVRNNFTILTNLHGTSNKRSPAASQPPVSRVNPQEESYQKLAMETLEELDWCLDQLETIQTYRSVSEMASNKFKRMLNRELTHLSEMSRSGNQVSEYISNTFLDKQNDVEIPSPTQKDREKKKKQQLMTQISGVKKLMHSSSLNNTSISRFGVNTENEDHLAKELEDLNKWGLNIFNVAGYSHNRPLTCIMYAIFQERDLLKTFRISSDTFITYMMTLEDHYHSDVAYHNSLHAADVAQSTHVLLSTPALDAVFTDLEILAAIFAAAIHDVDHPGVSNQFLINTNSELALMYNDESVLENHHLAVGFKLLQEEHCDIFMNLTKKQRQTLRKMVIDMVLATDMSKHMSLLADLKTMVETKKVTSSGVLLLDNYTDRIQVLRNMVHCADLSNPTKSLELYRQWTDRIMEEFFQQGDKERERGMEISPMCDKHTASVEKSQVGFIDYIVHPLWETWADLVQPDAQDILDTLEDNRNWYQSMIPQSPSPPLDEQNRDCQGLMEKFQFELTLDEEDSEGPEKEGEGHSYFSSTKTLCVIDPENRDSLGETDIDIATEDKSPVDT
Sequence of Glucocorticoid receptor (Homo sapiens) (P04150 whole entry, looked up, the tested form may be a part): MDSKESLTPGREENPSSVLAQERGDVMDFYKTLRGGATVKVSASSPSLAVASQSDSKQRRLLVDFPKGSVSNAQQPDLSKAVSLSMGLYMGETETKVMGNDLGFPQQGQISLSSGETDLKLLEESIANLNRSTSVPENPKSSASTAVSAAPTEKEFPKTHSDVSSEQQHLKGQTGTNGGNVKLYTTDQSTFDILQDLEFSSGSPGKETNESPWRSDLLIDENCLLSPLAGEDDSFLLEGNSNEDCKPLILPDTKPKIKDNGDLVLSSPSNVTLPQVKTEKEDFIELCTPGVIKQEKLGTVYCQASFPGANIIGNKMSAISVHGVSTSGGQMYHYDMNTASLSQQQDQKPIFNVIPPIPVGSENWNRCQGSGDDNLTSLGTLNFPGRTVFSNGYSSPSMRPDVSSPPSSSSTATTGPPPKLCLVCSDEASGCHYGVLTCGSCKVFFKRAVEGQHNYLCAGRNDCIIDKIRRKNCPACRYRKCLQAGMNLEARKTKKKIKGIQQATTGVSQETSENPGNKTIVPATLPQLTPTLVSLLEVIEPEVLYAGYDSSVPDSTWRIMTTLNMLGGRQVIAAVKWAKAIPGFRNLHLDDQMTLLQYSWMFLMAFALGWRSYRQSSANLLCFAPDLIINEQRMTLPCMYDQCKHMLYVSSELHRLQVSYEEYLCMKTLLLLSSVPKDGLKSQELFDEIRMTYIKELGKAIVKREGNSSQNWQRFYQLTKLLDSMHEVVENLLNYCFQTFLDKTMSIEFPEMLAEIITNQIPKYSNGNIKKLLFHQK
Sequence of Cytochrome P450 3A4 (Homo sapiens) (P08684 whole entry, looked up): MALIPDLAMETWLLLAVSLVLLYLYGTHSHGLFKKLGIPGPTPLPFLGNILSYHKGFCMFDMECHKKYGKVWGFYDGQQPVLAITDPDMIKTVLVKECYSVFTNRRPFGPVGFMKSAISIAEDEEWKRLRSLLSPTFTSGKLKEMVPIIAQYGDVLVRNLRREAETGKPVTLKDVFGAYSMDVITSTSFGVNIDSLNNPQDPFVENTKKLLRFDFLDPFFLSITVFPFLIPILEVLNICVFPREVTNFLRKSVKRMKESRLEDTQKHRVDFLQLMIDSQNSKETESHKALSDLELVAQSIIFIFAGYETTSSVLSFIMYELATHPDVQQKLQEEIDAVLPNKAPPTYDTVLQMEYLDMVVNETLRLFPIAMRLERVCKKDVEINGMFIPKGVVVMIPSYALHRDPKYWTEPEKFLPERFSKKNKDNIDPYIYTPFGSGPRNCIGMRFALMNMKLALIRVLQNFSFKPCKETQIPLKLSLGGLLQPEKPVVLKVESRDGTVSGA
Sequence of Muscarinic acetylcholine receptor M1 (Rattus norvegicus) (P08482 whole entry, looked up): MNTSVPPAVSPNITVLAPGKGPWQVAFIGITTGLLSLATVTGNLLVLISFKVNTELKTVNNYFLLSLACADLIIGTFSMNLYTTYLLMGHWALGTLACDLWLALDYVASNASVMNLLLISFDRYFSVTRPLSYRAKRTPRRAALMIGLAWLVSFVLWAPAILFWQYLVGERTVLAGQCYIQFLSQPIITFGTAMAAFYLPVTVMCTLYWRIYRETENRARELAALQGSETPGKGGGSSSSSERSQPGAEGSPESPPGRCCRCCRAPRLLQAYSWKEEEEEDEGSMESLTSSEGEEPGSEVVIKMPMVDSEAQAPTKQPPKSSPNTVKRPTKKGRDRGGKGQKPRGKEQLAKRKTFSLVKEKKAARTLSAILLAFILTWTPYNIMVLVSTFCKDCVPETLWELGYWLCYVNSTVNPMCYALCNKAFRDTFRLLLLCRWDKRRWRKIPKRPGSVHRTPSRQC
Sequence of Alpha-galactosidase A (Homo sapiens) (P06280 whole entry, looked up): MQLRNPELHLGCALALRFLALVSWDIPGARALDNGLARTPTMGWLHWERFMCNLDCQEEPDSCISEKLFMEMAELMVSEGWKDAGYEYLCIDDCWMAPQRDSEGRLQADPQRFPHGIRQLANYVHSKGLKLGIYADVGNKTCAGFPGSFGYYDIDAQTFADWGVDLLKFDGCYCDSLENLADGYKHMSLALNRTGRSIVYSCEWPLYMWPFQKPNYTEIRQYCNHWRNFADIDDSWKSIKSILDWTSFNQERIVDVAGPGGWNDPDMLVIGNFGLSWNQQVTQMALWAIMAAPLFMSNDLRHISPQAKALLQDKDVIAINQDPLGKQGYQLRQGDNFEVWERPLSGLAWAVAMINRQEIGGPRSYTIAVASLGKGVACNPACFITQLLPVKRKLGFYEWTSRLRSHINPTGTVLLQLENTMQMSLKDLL
Sequence of Guanine nucleotide-binding protein G(i) subunit alpha-1 (Homo sapiens) (P63096 whole entry, looked up): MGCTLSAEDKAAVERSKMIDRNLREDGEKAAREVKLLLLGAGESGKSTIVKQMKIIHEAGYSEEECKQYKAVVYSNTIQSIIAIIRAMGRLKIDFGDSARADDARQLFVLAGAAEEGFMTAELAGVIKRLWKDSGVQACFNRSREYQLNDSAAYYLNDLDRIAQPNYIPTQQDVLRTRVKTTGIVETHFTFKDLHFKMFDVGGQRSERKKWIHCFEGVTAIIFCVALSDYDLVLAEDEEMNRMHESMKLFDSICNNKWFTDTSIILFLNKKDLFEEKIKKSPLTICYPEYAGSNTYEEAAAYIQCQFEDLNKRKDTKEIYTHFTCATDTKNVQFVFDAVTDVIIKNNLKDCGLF
Sequence of Pyruvate kinase (Leishmania mexicana) (Q27686 2-499 E452W): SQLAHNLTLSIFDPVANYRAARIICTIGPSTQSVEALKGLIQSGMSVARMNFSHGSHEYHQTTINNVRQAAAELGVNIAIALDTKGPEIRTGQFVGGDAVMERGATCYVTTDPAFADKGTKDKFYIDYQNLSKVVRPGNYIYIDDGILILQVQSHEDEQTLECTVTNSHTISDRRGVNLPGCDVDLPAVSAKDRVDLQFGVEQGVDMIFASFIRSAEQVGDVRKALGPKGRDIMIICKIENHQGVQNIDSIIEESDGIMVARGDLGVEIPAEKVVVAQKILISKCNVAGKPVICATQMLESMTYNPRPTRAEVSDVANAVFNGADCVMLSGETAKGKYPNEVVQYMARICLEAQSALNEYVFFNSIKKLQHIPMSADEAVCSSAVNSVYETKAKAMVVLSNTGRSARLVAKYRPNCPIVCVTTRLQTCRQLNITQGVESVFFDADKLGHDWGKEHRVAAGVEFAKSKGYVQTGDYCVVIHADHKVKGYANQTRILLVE
Sequence of Pyruvate kinase PKM (Homo sapiens) (P14618 whole entry, looked up): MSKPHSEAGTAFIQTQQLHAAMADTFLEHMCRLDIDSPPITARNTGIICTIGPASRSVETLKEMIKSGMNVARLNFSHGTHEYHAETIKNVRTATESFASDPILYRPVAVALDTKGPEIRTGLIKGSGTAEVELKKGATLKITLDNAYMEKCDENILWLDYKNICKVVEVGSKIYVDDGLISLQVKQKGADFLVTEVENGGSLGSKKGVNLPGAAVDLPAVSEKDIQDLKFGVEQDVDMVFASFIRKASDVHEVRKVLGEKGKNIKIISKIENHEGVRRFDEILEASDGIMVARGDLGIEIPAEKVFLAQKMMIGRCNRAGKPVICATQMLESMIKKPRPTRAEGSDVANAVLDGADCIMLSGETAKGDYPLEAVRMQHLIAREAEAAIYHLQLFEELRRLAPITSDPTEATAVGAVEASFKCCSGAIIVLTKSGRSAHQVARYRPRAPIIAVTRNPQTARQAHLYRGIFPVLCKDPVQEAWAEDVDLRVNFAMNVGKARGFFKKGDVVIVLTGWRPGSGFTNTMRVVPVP
Sequence of Cytochrome P450 1A2 (Homo sapiens) (P05177 whole entry, looked up): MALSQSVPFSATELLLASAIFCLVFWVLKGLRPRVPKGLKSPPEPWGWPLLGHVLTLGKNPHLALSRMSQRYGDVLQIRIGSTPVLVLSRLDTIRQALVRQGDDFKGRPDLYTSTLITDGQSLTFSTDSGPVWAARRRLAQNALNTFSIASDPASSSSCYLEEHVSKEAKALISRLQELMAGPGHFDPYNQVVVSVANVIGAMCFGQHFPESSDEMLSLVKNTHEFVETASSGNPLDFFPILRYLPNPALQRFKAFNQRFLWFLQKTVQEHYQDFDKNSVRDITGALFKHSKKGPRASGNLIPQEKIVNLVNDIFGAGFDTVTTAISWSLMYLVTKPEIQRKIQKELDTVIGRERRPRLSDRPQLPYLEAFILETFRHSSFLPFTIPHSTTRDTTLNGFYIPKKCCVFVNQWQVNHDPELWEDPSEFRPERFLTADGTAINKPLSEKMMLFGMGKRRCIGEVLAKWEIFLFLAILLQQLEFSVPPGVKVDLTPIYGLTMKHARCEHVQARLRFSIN

With `CC(=O)N1CCN(c2ccc(OC[C@@H]3CO[C@@](Cn4ccnc4)(c4ccc(Cl)cc4Cl)O3)cc2)CC1`, the activity change, negative = inhibition in [1] (at 17.2 µM (top of the series)) was -18.1% (inactive); in test [1] (at 38 µM (top of the series)), -10.5% (inactive); in test [2] (at 17.2 µM (top of the series)), -5.42% (inactive); in test [2] (at 38 µM (top of the series)), -20.5% (inactive). Besides, the activity, negative = inhibition in test [3] (at 17.2 µM (top of the series)) is -12.7% (inactive); in test [3] (at 38 µM (top of the series)), -11.9% (inactive). Further, the Potency was > 46 µM (inactive) and > 20.6 µM (inactive) in test [4]; > 46 µM (inactive) and > 20.6 µM (inactive) in test [5]. In test [6], the Potency result is “inactive”.
On to `CNC(=O)[C@@H]1O[C@@H](n2cnc3c(NCc4ccc(N)cc4)ncnc32)[C@@H](O)[C@H]1O`, for which the activity change, negative = inhibition in [1] (setting [18]) was -7.83% [at 38 µM] (inactive); in test [2] (setting [18]), 4.77% [at 38 µM] (inactive). Moreover, the Potency result in [7], in test [8], in [6], in [10], in test [12] and in test [16] was “inactive” each time. Besides, in test [3] (setting [18]), the activity, negative = inhibition is -2.42% [at 38 µM] (inactive). Besides, the Potency in [4] and in [5] was > 46 µM (inactive) throughout. The molecule was classed as inactive in [9], in test [11], in test [13], in test [14] and in test [15].
As for `CC(C)(C)c1ccc([C@@H](O)CCCN2CCC(C(O)(c3ccccc3)c3ccccc3)CC2)cc1`, the activity change, negative = inhibition in test [1] (at 17.2 µM (top of the series)) is 2.82% (inactive); in test [1] (at 38 µM (top of the series)), 6.21% (inactive); in test [2] (at 17.2 µM (top of the series)), -18.2% (inactive); in test [2] (at 38 µM (top of the series)) it was -0.347% (inactive). Moreover, the figures for the activity, negative = inhibition in [3] (at 17.2 µM (top of the series)) and in test [3] (at 38 µM (top of the series)) were -5.86% (inactive) and 9.55% (inactive), respectively. The Potency in [4] is > 46 µM (inactive) and > 20.6 µM (inactive); in [5], > 46 µM (inactive) and > 20.6 µM (inactive); in test [6], 2 µM (active) and inactive. Further, the Potency result in [8] was “inactive”. For the same molecule, the activation in [17] was 18.6% (inactive).
